The full data set covers some 7,900 targets. This sample favours those with a hit. About 0.6% of all pairs of compound and target were hits.
Compound: CNC(=O)C1=CC=CC=C1NC2=NC(=NC=C2Cl)NC3=C(C=C(C=C3)N4CCOCC4)OC
Assay: log2 fold change, soluble protein after heating vs DMSO (PISA); higher = thermal stabilisation; K562 cells, 10 uM, 30 min; active = over 0.2 and 3.5 SD of the protein, either way, in both replicates (recomputed)
In short: (§1)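 K562 cells at 2×10^6 cells/mL were treated with 10 μM compound for 30 min. Aliquots were heated for 3 min across 48°C-58°C, pooled, and extracted in PBS with 0.5% NP-40 at 4°C; soluble protein was the supernatant after 21,000xg for 90 min. Soluble protein was quantified by TMTpro 16plex LC-MS/MS with channel sums equalised, and reported as log2 fold change in thermal stability against DMSO controls, with values from duplicates.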

UniProt Q9NQG6, sequence (Q9NQG6 whole entry, looked up): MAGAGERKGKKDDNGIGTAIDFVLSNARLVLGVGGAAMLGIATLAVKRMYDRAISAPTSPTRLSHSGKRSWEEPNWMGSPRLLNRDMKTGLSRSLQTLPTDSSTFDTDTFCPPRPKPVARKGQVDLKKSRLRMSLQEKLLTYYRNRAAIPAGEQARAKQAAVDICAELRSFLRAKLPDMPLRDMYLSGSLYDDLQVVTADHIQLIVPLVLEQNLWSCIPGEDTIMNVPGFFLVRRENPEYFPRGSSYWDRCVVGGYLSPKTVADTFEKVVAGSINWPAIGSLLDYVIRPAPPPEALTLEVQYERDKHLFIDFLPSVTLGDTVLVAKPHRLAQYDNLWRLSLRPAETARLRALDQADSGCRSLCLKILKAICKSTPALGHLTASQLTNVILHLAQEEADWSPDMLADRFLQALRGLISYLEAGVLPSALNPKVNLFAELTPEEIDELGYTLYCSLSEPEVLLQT
UniProt Q07820, sequence (Q07820 whole entry, looked up): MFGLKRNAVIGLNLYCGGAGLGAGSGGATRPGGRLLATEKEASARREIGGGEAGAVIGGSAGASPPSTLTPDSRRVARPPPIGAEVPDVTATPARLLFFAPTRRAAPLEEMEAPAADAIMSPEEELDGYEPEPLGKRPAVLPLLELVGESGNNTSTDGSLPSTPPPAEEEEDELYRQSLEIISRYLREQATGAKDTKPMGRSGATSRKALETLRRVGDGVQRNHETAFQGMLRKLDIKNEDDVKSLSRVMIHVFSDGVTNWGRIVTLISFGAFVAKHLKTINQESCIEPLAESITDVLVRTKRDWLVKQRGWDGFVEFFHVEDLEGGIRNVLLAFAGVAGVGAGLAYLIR
UniProt Q9UIQ6, sequence (Q9UIQ6 whole entry, looked up): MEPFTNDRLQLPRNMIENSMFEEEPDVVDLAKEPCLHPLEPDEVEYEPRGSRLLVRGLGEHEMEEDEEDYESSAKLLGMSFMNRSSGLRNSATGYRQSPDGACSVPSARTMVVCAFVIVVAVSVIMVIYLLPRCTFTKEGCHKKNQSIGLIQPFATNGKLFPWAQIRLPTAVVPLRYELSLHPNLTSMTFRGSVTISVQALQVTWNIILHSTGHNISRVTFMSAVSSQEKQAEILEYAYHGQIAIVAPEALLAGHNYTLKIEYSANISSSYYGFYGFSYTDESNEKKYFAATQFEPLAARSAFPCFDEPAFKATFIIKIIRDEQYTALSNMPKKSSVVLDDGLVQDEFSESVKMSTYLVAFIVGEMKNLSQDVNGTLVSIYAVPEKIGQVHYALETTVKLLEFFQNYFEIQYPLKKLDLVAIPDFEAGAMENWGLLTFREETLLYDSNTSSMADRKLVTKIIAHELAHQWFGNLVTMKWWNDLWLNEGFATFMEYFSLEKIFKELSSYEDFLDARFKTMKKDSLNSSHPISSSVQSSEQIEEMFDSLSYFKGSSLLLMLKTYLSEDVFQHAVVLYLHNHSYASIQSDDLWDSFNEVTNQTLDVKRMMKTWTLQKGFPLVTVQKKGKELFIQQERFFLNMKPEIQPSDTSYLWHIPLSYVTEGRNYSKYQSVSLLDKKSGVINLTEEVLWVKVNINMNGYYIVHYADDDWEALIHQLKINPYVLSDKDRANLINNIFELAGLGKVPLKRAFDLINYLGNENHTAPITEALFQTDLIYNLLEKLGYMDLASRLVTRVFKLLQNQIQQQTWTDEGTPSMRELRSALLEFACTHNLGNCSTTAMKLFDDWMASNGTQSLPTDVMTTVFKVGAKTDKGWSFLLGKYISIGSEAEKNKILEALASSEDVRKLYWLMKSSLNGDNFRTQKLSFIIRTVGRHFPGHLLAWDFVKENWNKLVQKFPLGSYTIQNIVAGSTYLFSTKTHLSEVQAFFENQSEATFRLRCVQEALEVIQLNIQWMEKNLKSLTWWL
UniProt Q96PC5, sequence (Q96PC5 whole entry, looked up): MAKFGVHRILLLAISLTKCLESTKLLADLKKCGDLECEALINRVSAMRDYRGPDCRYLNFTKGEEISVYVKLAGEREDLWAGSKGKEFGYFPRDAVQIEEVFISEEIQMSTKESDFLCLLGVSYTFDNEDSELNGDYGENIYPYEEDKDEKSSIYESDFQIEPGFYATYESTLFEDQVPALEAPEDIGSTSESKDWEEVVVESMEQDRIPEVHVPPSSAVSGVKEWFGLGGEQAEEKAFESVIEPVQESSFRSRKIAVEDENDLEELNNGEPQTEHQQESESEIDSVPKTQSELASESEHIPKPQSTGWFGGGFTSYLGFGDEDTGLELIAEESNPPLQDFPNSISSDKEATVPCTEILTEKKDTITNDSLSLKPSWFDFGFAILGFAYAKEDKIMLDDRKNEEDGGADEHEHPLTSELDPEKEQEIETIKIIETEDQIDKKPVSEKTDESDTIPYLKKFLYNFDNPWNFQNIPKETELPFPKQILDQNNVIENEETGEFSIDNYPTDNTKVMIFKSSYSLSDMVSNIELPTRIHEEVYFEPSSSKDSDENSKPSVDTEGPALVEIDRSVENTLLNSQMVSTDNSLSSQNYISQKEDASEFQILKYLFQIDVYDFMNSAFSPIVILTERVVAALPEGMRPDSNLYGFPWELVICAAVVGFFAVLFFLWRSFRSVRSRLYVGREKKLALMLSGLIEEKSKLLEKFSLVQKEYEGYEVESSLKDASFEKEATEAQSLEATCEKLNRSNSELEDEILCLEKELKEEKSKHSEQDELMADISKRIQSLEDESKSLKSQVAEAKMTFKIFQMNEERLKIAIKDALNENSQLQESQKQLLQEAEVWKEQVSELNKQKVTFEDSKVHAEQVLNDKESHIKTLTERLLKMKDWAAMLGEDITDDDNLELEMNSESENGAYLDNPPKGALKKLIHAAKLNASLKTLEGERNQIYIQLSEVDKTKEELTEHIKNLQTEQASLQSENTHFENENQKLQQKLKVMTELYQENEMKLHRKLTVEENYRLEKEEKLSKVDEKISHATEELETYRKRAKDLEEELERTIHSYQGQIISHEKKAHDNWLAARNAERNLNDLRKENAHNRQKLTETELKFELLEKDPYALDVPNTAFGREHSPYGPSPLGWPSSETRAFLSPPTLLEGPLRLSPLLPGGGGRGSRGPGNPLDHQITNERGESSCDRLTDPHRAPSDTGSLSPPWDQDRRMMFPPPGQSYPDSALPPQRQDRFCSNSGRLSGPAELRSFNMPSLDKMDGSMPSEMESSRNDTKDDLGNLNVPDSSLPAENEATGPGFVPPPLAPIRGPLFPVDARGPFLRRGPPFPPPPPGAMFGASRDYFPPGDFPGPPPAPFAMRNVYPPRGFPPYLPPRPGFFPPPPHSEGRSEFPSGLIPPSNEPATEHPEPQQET
UniProt P33947, sequence (P33947 whole entry, looked up): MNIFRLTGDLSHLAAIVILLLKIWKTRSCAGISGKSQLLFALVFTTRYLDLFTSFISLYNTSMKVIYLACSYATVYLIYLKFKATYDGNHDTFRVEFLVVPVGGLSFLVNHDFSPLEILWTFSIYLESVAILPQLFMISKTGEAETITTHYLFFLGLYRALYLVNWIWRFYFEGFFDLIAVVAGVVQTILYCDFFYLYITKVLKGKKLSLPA
UniProt Q86UP2, sequence (Q86UP2 whole entry, looked up): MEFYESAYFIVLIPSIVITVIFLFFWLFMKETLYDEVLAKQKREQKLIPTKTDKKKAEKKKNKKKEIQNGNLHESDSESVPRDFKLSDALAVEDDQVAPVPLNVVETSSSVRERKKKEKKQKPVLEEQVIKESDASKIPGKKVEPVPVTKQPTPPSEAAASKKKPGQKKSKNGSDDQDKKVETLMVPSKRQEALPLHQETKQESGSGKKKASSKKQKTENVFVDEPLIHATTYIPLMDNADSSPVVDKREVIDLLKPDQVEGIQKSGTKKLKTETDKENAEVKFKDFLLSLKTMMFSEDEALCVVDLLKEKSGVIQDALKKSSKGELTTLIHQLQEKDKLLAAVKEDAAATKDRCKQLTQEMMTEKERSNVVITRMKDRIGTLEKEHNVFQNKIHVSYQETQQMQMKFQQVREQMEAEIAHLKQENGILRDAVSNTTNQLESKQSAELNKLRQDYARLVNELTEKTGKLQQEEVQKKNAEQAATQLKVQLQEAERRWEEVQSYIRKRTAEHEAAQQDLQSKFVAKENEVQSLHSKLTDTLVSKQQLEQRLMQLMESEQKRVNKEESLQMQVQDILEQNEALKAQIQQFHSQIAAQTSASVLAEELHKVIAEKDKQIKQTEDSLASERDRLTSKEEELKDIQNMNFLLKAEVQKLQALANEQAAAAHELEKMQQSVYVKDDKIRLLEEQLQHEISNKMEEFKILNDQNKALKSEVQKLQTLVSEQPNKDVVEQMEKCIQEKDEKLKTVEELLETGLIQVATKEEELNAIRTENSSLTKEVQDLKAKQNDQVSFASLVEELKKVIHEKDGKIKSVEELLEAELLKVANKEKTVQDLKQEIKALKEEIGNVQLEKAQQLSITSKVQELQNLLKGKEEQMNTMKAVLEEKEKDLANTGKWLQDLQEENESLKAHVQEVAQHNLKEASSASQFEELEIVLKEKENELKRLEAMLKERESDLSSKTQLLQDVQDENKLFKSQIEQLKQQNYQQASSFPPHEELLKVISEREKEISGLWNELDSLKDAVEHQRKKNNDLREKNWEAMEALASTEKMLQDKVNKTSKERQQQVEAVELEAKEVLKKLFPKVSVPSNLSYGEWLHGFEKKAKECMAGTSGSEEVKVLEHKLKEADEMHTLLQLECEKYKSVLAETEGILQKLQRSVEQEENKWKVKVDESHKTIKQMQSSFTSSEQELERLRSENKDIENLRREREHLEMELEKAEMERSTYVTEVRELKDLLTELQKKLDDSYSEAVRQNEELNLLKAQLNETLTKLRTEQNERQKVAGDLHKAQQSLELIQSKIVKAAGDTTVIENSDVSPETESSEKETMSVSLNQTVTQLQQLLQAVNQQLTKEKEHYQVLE

| Target | log2 fold change |
| --- | --- |
| IWS1 (UniProt Q96ST2) | -0.054 (inactive) |
| LUC7L2 (UniProt Q9Y383) | -0.304 (active) |
| MARK3 (UniProt P27448) | -0.367 (inactive) |
| MIEF1 (UniProt L0R8F8) | 0.008 (inactive) |
| KIF11 (UniProt P52732) | 0.275 (inactive) |
| LPIN3 isoform 2 (UniProt Q9BQK8) | -0.087 (inactive) |
| INPP5B (UniProt P32019) | -0.007 (inactive) |
| LNPEP (UniProt Q9UIQ6) | -0.01 (inactive) |
| KDM1A isoform 2 (UniProt O60341) | -0.032 (inactive) |
| IPO13 (UniProt O94829) | 0.001 (inactive) |
| MIEF1 (UniProt Q9NQG6) | -0.002 (inactive) |
| KDELR2 (UniProt P33947) | 0.04 (inactive) |
| KTN1 (UniProt Q86UP2) | -0.12 (inactive) |
| KHDRBS1 (UniProt Q07666) | 0 (inactive) |
| KSR1 (UniProt Q8IVT5) | -0.061 (inactive) |
| LUC7L3 (UniProt O95232) | -0.314 (active) |
| LAMP2 (UniProt P13473) | 0.105 (inactive) |
| MED1 (UniProt Q15648) | 0.042 (inactive) |
| MICU2 (UniProt Q8IYU8) | -0.03 (inactive) |
| ILK (UniProt Q13418) | -0.034 (inactive) |

| Target | log2 fold change |
| --- | --- |
| KIF13A (UniProt Q9H1H9) | 0.1 (inactive) |
| KIF3A (UniProt Q9Y496) | 0.085 (inactive) |
| KDM5D isoform 3 (UniProt Q9BY66) | 0.026 (inactive) |
| KIAA1324L (UniProt A8MWY0) | -0.014 (inactive) |
| MIER1 isoform 12 (UniProt Q8N108) | -0.058 (inactive) |
| MIA2 (UniProt Q96PC5) | 0.021 (inactive) |
| LIMA1 isoform 4 (UniProt Q9UHB6) | -0.033 (inactive) |
| METTL18 (UniProt O95568) | -0.042 (inactive) |
| KIF21A isoform 4 (UniProt Q7Z4S6) | 0.001 (inactive) |
| LUC7L (UniProt Q9NQ29) | -0.119 (inactive) |
| KEL (UniProt P23276) | -0.091 (inactive) |
| LEO1 (UniProt Q8WVC0) | -0.039 (inactive) |
| LARP4 isoform 4 (UniProt Q71RC2) | 0.047 (inactive) |
| MFF (UniProt Q9GZY8) | -0.127 (inactive) |
| MFN1 (UniProt Q8IWA4) | -0.019 (inactive) |
| MCL1 (UniProt Q07820) | -0.022 (inactive) |
| LYN (UniProt P07948) | -0.287 (inactive) |
| ILVBL (UniProt A1L0T0) | 0.002 (inactive) |
| KCTD2 (UniProt Q14681) | -0.076 (inactive) |

Compound: CNC(=O)c1ccc(Nc2ncc(C(F)(F)F)c(NCc3nccnc3N(C)S(C)(=O)=O)n2)cc1 [defactinib]
Assay: as above
In short: as §1

| Target | log2 fold change |
| --- | --- |
| IWS1 (UniProt Q96ST2) | 0.035 (inactive) |
| LUC7L2 (UniProt Q9Y383) | -0.267 (active) |
| MARK3 (UniProt P27448) | -0.176 (inactive) |
| MIEF1 (UniProt L0R8F8) | -0.003 (inactive) |
| KIF11 (UniProt P52732) | 0.017 (inactive) |
| LPIN3 isoform 2 (UniProt Q9BQK8) | -0.022 (inactive) |
| INPP5B (UniProt P32019) | 0.112 (inactive) |
| LNPEP (UniProt Q9UIQ6) | -0.054 (inactive) |
| KDM1A isoform 2 (UniProt O60341) | -0.065 (inactive) |
| IPO13 (UniProt O94829) | -0.04 (inactive) |
| MIEF1 (UniProt Q9NQG6) | 0.014 (inactive) |
| KDELR2 (UniProt P33947) | -0.004 (inactive) |
| KTN1 (UniProt Q86UP2) | 0.109 (inactive) |
| KHDRBS1 (UniProt Q07666) | 0.042 (inactive) |
| KSR1 (UniProt Q8IVT5) | -0.073 (inactive) |
| LUC7L3 (UniProt O95232) | -0.113 (inactive) |
| LAMP2 (UniProt P13473) | -0.047 (inactive) |
| MED1 (UniProt Q15648) | -0.005 (inactive) |
| MICU2 (UniProt Q8IYU8) | -0.014 (inactive) |
| ILK (UniProt Q13418) | 0 (inactive) |

| Target | log2 fold change |
| --- | --- |
| KIF13A (UniProt Q9H1H9) | -0.026 (inactive) |
| KIF3A (UniProt Q9Y496) | 0.013 (inactive) |
| KDM5D isoform 3 (UniProt Q9BY66) | -0.357 (inactive) |
| KIAA1324L (UniProt A8MWY0) | 0.033 (inactive) |
| MIER1 isoform 12 (UniProt Q8N108) | -0.13 (inactive) |
| MIA2 (UniProt Q96PC5) | -0.085 (inactive) |
| LIMA1 isoform 4 (UniProt Q9UHB6) | -0.015 (inactive) |
| METTL18 (UniProt O95568) | -0.021 (inactive) |
| KIF21A isoform 4 (UniProt Q7Z4S6) | 0.016 (inactive) |
| LUC7L (UniProt Q9NQ29) | 0.022 (inactive) |
| KEL (UniProt P23276) | -0.038 (inactive) |
| LEO1 (UniProt Q8WVC0) | -0.211 (inactive) |
| LARP4 isoform 4 (UniProt Q71RC2) | -0.036 (inactive) |
| MFF (UniProt Q9GZY8) | -0.025 (inactive) |
| MFN1 (UniProt Q8IWA4) | -0.074 (inactive) |
| MCL1 (UniProt Q07820) | -0.015 (inactive) |
| LYN (UniProt P07948) | -0.174 (inactive) |
| ILVBL (UniProt A1L0T0) | -0.054 (inactive) |
| KCTD2 (UniProt Q14681) | 0.038 (inactive) |

Source: the supplement of paper PMC10849652
